In the library only some 8.3% were active in any assay of this set; here they are far more common.
Giardia killer: kills Giardia lamblia | Giardia lamblia trophozoite viability | activity change, % at 7.66 µM, hits read low | 340,000 tested, 0.15% active; in the data active = activity change below about -80%; inconclusive = between about -30% and that limit;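 also: parasites exposed to compound for two days anaerobically before the ATP read; % is scaled to controls: 0 for no effect and ±100 for the full control effect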
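Giardia lamblia trophozoites (100 cells/well) were incubated with compounds for 48 h at 37 deg C under anaerobic conditions. Viability was read as ATP content by one-step luminescence after 15-30 min at room temperature.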
RORgamma inh: inhibitors of mouse ROR gamma transcriptional activity. Potency, µM (top dose mostly 53.6 µM), inactives show at the highest dose activity change, negative = inhibition, hits mostly inhibitors. Drosophila S2 Gal4-RORgamma UAS-luciferase reporter, 20 h. 310,000 tested, 5.4% active. AID 2551; also: potency is read from the fitted curve at half-maximal effect; % is scaled to controls: 0 for no effect and ±100 for the full control effect; nearly all actives have a fitted effect of over 60% in size
Target sequence (P51450 whole entry, looked up, the tested form may be a part): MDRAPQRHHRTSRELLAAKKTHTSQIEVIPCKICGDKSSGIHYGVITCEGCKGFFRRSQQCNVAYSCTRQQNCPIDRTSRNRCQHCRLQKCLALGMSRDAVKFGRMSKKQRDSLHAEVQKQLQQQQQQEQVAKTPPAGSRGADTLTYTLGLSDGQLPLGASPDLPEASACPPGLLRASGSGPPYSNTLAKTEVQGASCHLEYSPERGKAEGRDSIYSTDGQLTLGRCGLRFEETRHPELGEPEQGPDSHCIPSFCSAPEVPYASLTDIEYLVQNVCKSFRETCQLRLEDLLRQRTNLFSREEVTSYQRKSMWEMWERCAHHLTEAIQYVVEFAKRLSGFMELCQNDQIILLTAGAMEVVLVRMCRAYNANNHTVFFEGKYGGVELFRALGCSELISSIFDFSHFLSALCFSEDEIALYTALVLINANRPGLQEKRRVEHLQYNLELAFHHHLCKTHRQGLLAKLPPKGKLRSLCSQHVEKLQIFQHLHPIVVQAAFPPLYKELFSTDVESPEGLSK
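ROR gamma transcriptional activity was tracked as Gal4-UAS luciferase output in stably transfected Drosophila Schneider cells, with compound added 1 hr before 700 uM copper sulfate induction and a 20 hr ambient-temperature incubation.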
MCF10A rerep: DNA re-replication induction in MCF 10a cells | 350,000 tested, 2.9% active | Potency, µM (top dose mostly 46.1 µM), inactives show at the highest dose activity, positive = re-replication, actives largely listed as activators | AID 624296 | MCF 10A DNA re-replication, Hoechst nuclear intensity, 48 h; also: potency is read from the fitted curve at half-maximal effect; % of control where 0% means no effect; nearly all actives have a fitted effect of over 50% in size
SW480 rerep: inducers of DNA re-replication in SW480 colon cancer cells; SW480 DNA re-replication, Hoechst DNA content imaging, 48 h; Potency, µM (series often up to 46.1 µM), for the others: at the top dose re-replication activation, hits mostly activators; 340,000 tested, 1.8% active; AID 624297; also: potency is read from the fitted curve at half-maximal effect; % of control where 0% means no effect; nearly all actives have a fitted effect of over 55% in size
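Compounds, transferred as 23 nL by pin tool, were incubated with cells for 48 hr; DNA content per nucleus was then quantified by Hoechst staining and fluorescence plate imaging.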
BCR signal inh: inhibitors of chronic active B-cell receptor signaling. ABC-DLBCL IkBa-CBG/CBR reporter, luminescence ratio, 4 h. Potency, µM (top dose mostly 46.1 µM), for inactives: top-dose activity change, negative = inhibition, most hits filed as inhibitors. 340,000 tested, 0.05% active; active = well fitted inhibition curve with a large enough effect in the signal ratio, with a control signal flat, not every such curve was filed as active; inconclusive = small, poorly fitted or top-dose-only effect, or effect the other way, or a change in a side signal; the % refers to the signal ratio;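 also: potency is read from the fitted curve at half-maximal effect; plate controls were basal doxycycline-induced cells for no effect and cells given 10 µM MG132 for full effect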
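Compounds up to 46 uM were incubated four hours with TMD8 cells whose green CBG68 luciferase is fused to IkappaBalpha; red CBR luminescence normalised the signal, and concentration-effect curves were fitted to fusion, red and ratio data.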
Gal4-VP16 FLuc: Gal4-VP16 reporter inhibition counter-screen. Drosophila S2 Gal4-VP16 UAS-luciferase, luminescence, 20 h. Potency, µM (titrated, usually from 53.6 µM), for inactives: at the top dose activity, negative = inhibition, usual class: inhibitors. 310,000 tested, 3.5% active;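 also: Gal4-VP16 expression switched on by copper sulfate through the metallothionein promoter; potency is read from the fitted curve at half-maximal effect; % is scaled to controls: 0 for no effect and ±100 for the full control effect; nearly all actives have a fitted effect of over 50% in size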
Numbers without * were called inactive; [ ] = remark or other dose. Unless noted, calls follow the shape of the dose curve; as a rule, active = well fitted curve in the direction sought with a large enough effect; inconclusive = small, poorly fitted or top-dose-only effect, or another doubt; inactive = no such curve, though single readings can be large; an effect the other way counts as inactive or inconclusive.

How did O=C(NC(=S)NCCc1ccccc1)c1ccco1 do in these assays?
Giardia killer: 2; RORgamma inh: 6.3µM*; MCF10A rerep: 0%; SW480 rerep: -6%; BCR signal inh: inconclusive; Gal4-VP16 FLuc: inconclusive

What do the screens show for `CCCCc1nnc(NC(=O)c2oc3ccc(OC)cc3c2C)s1`?
Giardia killer: 35; MCF10A rerep: 17%; SW480 rerep: 3%; BCR signal inh: -3%

Results for O=C(Nc1nnc(-c2ccncc2)o1)C1CCCCC1 ?
Giardia killer: -8; RORgamma inh: 10µM*; MCF10A rerep: -8%; SW480 rerep: -9%; BCR signal inh: 0%; Gal4-VP16 FLuc: inconclusive

Results for O=C(Nc1nc2ccccc2[nH]1)c1cccc(F)c1 ?
Giardia killer: -25; RORgamma inh: 5.6µM*; MCF10A rerep: inconclusive; SW480 rerep: 21µM*; BCR signal inh: inconclusive; Gal4-VP16 FLuc: 7.1µM*

Results for CCCOc1cccc(OCC(=O)Nc2nc3ccccc3[nH]2)c1 ?
Giardia killer: 3; RORgamma inh: 10µM*; MCF10A rerep: 32%; SW480 rerep: -11%; BCR signal inh: 1%; Gal4-VP16 FLuc: inconclusive

Results for COC(=O)c1ccccc1NC(=O)CC(=O)Nc1ccccc1C(=O)OC ?
Giardia killer: -1; RORgamma inh: 17%; MCF10A rerep: -3%; SW480 rerep: 4%; BCR signal inh: inconclusive; Gal4-VP16 FLuc: -5%

How did Cc1ccc(/C=C/C(=O)c2c(C)cc(C)[nH]c2=O)cc1 do in these assays?
Giardia killer: -7; RORgamma inh: inconclusive; MCF10A rerep: inconclusive; SW480 rerep: inconclusive; BCR signal inh: inconclusive; Gal4-VP16 FLuc: inconclusive

Results for Cc1cccc(NC(=O)CNC(=O)c2cc(C3CC3)nn2-c2ccccc2)c1C ?
Giardia killer: -6; MCF10A rerep: 13%; SW480 rerep: 0%; BCR signal inh: 3%

How did CCCc1nc(SCc2ccc(OCC)cc2)n[nH]1 do in these assays?
Giardia killer: 2; RORgamma inh: 15%; MCF10A rerep: 4%; SW480 rerep: 0%; BCR signal inh: -6%; Gal4-VP16 FLuc: -28%

What do the screens show for `Cc1ccc(C(c2sc3nc(-c4ccco4)nn3c2O)N2CCOCC2)cc1` (centres undefined)?
BCR signal inh: 11%

How did CC(C)C[C@H](NC(=O)c1[nH]cnc1C(=O)N[C@@H](Cc1ccccc1)C(=O)OCc1ccccc1)C(=O)OC(C)(C)C do in these assays?
Giardia killer: -7; RORgamma inh: 5.6µM*; MCF10A rerep: -13%; SW480 rerep: -12%[9.22 µM]; BCR signal inh: inconclusive; Gal4-VP16 FLuc: 16µM*

Results for Cc1cnc(C(=O)Nc2nnc(C)s2)cn1 ?
Giardia killer: -8; RORgamma inh: inconclusive; MCF10A rerep: 3%; SW480 rerep: -3%; BCR signal inh: 0%; Gal4-VP16 FLuc: 11%

How did O=C(Nc1nnc(-c2cccs2)o1)C1CC1 do in these assays?
Giardia killer: 7; RORgamma inh: 7.1µM*; MCF10A rerep: 1%; SW480 rerep: -6%; BCR signal inh: inconclusive; Gal4-VP16 FLuc: 7.1µM*

How did COc1ccc(-c2nc(CSCC(=O)NCc3ccc4c(c3)OCO4)c(C)o2)cc1OC do in these assays?
Giardia killer: 16; RORgamma inh: 45%; MCF10A rerep: 5%; SW480 rerep: 2%; BCR signal inh: 2%; Gal4-VP16 FLuc: 3%

How did Cc1ccccc1NC(=S)NCCc1c[nH]c2ccccc12 do in these assays?
Giardia killer: 4; RORgamma inh: 7.9µM*; MCF10A rerep: 8%; SW480 rerep: 8%; BCR signal inh: -4%; Gal4-VP16 FLuc: 11µM*

How did COc1cc(O)c(C(CC(=O)N2CCOCC2)c2ccc(N(C)C)cc2)c(OC)c1 (centres undefined) do in these assays?
Giardia killer: -3; RORgamma inh: -37%; MCF10A rerep: -4%; SW480 rerep: -9%; BCR signal inh: 1%; Gal4-VP16 FLuc: -7%

Results for CCc1cc(C(=O)N/N=C/c2ccc(OC)cc2)c2ccccc2n1 ?
Giardia killer: -6; RORgamma inh: 6%; MCF10A rerep: 16µM*; SW480 rerep: inconclusive; BCR signal inh: -14%; Gal4-VP16 FLuc: -8%

How did Cc1ccccc1/C=C/c1nc2ccccc2c(=O)[nH]1 do in these assays?
Giardia killer: inconclusive; RORgamma inh: inconclusive; MCF10A rerep: 18µM*; SW480 rerep: inconclusive; BCR signal inh: inconclusive; Gal4-VP16 FLuc: inconclusive

What do the screens show for `Brc1ccc2oc(-c3ccn[nH]3)cc2c1`?
Giardia killer: -13; RORgamma inh: -25%; MCF10A rerep: inconclusive; SW480 rerep: -57%; BCR signal inh: inconclusive; Gal4-VP16 FLuc: 5%

What do the screens show for `COc1ccccc1NC(=S)NCc1ccc2c(c1)cc(C)n2C`?
Giardia killer: 7; RORgamma inh: 5.6µM*; MCF10A rerep: inconclusive; SW480 rerep: inconclusive; BCR signal inh: 5%; Gal4-VP16 FLuc: inconclusive

How did O=C(N/N=C/c1cccc([N+](=O)[O-])c1)c1cccc2cc[nH]c12 do in these assays?
Giardia killer: 9; RORgamma inh: -1%; MCF10A rerep: 5%; SW480 rerep: 3%; BCR signal inh: -19%; Gal4-VP16 FLuc: 2%

What do the screens show for `CC(C)(C)c1ccc(/C=N/OCC(=O)NCc2ccc(F)cc2)cc1`?
Giardia killer: 1; RORgamma inh: inconclusive; MCF10A rerep: inconclusive; SW480 rerep: 21µM*; BCR signal inh: inconclusive; Gal4-VP16 FLuc: -27%

How did CCc1cc(C(=O)Nc2nc(-c3ccccn3)cs2)sc1C do in these assays?
Giardia killer: -3; MCF10A rerep: -9%; SW480 rerep: 22%; BCR signal inh: inconclusive

How did O=c1c2ccccc2c(C=Nc2cccc(O)c2)c(O)n1-c1ccc2c(c1)OCO2 do in these assays?
Giardia killer: 8; RORgamma inh: inconclusive; MCF10A rerep: 15µM*; SW480 rerep: inconclusive; BCR signal inh: inconclusive; Gal4-VP16 FLuc: inconclusive

What do the screens show for `COc1ccc2nc(NNC(=O)c3cc(=O)c4ccccc4o3)sc2c1`?
Giardia killer: -26; RORgamma inh: 8.9µM*; MCF10A rerep: 0%; SW480 rerep: 4%; BCR signal inh: -4%; Gal4-VP16 FLuc: inconclusive

What do the screens show for `CC(=O)c1ccc2c(c1)Cc1cc(C(C)=O)ccc1-2`?
Giardia killer: -12; RORgamma inh: inconclusive; MCF10A rerep: -4%; SW480 rerep: -3%; BCR signal inh: inconclusive; Gal4-VP16 FLuc: -16%

Assay outcomes from PubChem BioAssay.
